From PubChem
Rows were chosen to be rich in hits. Some 5.3% of all compounds tested hit in one or more screens of this group.
Six1-Eya2 inh: inhibitors of human Six1/Eya2 interaction. Q15475+O00167. 360,000 compounds, 0.56% hits. activity change, % (concentration not given with the values). AlphaScreen GST-Six1/His-Eya2 binding, biochemical; hits give low values. AID 651725; in the data active = activity change below about -65%; inconclusive = mostly about -30% to -63%; note: % is set by controls: 0 for no effect and ±100 for the full control effect
Target sequence (O00167 whole entry, looked up): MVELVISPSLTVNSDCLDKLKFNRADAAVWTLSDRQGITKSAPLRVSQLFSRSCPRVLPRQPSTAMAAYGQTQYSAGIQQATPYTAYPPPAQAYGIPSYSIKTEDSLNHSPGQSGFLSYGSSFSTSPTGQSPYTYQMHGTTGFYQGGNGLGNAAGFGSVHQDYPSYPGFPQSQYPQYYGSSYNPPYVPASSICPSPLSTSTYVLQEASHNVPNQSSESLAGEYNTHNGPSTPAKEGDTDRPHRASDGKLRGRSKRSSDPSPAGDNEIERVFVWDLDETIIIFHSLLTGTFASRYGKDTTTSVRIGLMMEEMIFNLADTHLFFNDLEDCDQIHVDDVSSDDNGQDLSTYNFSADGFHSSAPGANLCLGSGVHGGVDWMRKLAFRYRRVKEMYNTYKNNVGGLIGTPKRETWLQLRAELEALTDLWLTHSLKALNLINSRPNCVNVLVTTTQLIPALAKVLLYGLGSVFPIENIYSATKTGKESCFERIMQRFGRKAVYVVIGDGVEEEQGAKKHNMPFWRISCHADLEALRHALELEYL
Target sequence (Q15475 whole entry, looked up): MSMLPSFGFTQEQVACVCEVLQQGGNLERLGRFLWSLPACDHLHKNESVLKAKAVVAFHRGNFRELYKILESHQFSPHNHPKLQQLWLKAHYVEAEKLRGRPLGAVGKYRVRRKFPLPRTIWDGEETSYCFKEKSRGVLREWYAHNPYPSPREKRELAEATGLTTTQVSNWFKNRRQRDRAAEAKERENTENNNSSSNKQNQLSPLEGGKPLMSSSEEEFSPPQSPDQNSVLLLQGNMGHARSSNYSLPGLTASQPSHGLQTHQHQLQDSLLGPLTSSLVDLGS
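GST-Six1 + His-Eya2 (5X stock: 250/500 nM); Tris pH 8.0, 300 mM NaCl, 0.05% BSA, 0.02% Tween 20; GSH donor/Ni acceptor beads; 1 h 37 °C dark; AlphaScreen readout.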
TDP1 block: inhibitors of human tyrosyl-DNA phosphodiesterase TDP1. 350,000 compounds, 0.28% hits. AID 485290. recombinant TDP1, AlphaScreen DNA substrate cleavage. Potency, µM (titrated, usually from 130 µM), without a hit: at the highest dose activity change, negative = inhibition, usual class: inhibitors. Q9NUW8; note: potency is the fitted concentration of half-maximal effect; % is set by controls: 0 for no effect and ±100 for the full control effect; nearly all actives have a fitted effect of over 40% in size
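AlphaScreen read-out: signal falls as enzyme removes the 3' tyrosine-FITC from a 5'-biotinylated DNA oligo (15 nM, 5 min, RT). Enzyme was E. coli-made recombinant Tdp1 at 1 nM, exposed to compound for 15 min beforehand; beads 10 ug/ml, 10 min.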
CtBP-E1A blk: CtBP/E1A binding inhibition | AlphaScreen GST-E1A/His-CtBP binding, 1536-well; hits give low values | activity change, % (no concentration beside the values) | AID 651724 | 340,000 compounds, 0.49% hits; in the data active = activity change below about -65%; inconclusive = mostly about -30% to -63%; note: % is set by controls: 0 for no effect and ±100 for the full control effect
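Steps: dispense buffer (Tris pH 8.0, NaCl 300 mM, TCEP 1 mM, BSA, Tween 20); add 5X protein mix (GST-E1A, His-CtBP, 125 nM each); pin 23 nL compound; 2 h at 37 °C, dark; add 5X beads (50 ug/mL); 1 h; read.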
JMJD2A Tudor inh: JMJD2A Tudor domain (human) inhibition; AlphaScreen JMJD2A-Tudor / H3K4me3 peptide binding; 390,000 compounds, 4.4% hits; Potency, µM (doses to about 114 µM), without a hit: at the top dose activity change, negative = inhibition, most hits filed as inhibitors; O75164; AID 504339; note: potency is the fitted concentration of half-maximal effect; % is set by controls: 0 for no effect and ±100 for the full control effect; nearly all actives have a fitted effect of over 50% in size
BAZ2B block: blocks human BAZ2B | AID 504333 | 360,000 compounds, 4.4% hits | AlphaScreen BAZ2B-H3K14Ac peptide displacement | Potency, µM (doses to about 114 µM), without a hit: at the top dose activity change, negative = inhibition, actives largely listed as inhibitors; note: potency is the fitted concentration of half-maximal effect; % is set by controls: 0 for no effect and ±100 for the full control effect; nearly all actives have a fitted effect of over 60% in size
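AlphaScreen luminescence quantifies BAZ2B engagement of H3K14Ac peptide; the protein and biotinylated peptide are both at 50 nM final, buffer PBS pH 7.4 with 0.01% Tween-20, all steps at room temperature.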
HP1b chromo inh: HP1-beta chromodomain-methylated histone interaction inhibition; P83916; AlphaScreen HP1-beta / biotin-H3K9me3 peptide binding; Potency, µM (titrated, usually from 114 µM), without a hit: at the highest dose activity change, negative = inhibition, actives largely listed as inhibitors; 390,000 compounds, 0.56% hits; note: potency is the fitted concentration of half-maximal effect; nearly all actives have a fitted effect of over 70% in size
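HP1-beta protein (50 nM final) preincubated 30 min at room temperature with biotinylated H3(1-18)K9me3 peptide (50 nM) in PBS pH 7.4, 0.01% Tween-20, then compound added for 30 min. AlphaScreen streptavidin donor/nickel chelate acceptor beads (10 ug/mL final), 30 min dark, luminescence read.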
Active calls of the source: *; ? = inconclusive; nt = no result shown; [ ] = another dose, or the depositor's remark. Unless noted, calls come from the whole dose curve; as a rule, active = well fitted inhibition curve with a large enough effect; inconclusive = small, poorly fitted or top-dose-only effect; inactive = no such curve, though single readings can be large or run the other way.

SMILES	Six1-Eya2 inh	TDP1 block	CtBP-E1A blk	JMJD2A Tudor inh	BAZ2B block	HP1b chromo inh
CCN1CCN(c2nc3ccccc3nc2C(C#N)C(=O)OC2CCCCC2)CC1 (stereo not drawn)	2	4%	-13	?	?	-23%
CCCN(CCC)CCNC(=O)CN1C(=O)COc2ccc(S(=O)(=O)N3CCC(C)CC3)cc21	nt	6%	nt	-6%	-16%	30%
COC(=O)C(CCSC)NC(=O)c1cc2c(n(-c3ccc(C)cc3)c1=O)CC(C)(C)CC2=O (stereo not drawn)	nt	nt	nt	-19%	-6%	24%
COC(=O)c1ccc(C(=O)OC)c(NC(=O)N2c3ccccc3Sc3ccccc32)c1	2	0%	1	-11%	10%	4%
CO[C@H]1COC(=O)[C@H](C)NC(=O)[C@@H](C)COC(=O)C/C=C\[C@@H]1C	nt	8%[21 µM]	nt	nt	nt	nt
CC(C)c1ccc(/C=C(\NC(=O)c2ccccc2)C(=O)NCCCn2ccnc2)cc1	-4	4%	nt	19%	?	28%
Cc1cc(NC(=O)c2cc(-c3ccc(F)cc3)on2)nn1Cc1ccc(Cl)cc1	nt	-5%	nt	-9%	2%	29%
O=C(N/N=C/C(Cl)=C/c1ccccc1)c1cnccn1	?	2%	-92*	-8%[11.4 µM]	6%	49%
O=S1(=O)N=C(N(CCO)/N=C/c2ccncc2)c2ccccc21	-80*	8%	-78*	-19%	-30%	-7%
CCn1c(SCc2ccccc2)nnc1-c1nonc1NC(C)=O	nt	4%	nt	-18%	1%	36%
CCN(CC)C(=O)CSc1nnc(-c2ccccc2)n1-c1ccccc1	0	-5%	-1	50µM*	5%	60%
O=Nc1c(O)n(Cc2ccc(Cl)cc2Cl)c2ccccc12	-19	9%	-17	?	45µM*	-3%
COCCn1c(SCC(=O)Nc2ccc(F)c(Cl)c2)nc2c(oc3ccccc32)c1=O	nt	-3%	nt	-23%	-3%	8%
Cc1cccc(-c2n[nH]c(=S)n2/N=C/c2ccc(C)s2)c1	24	3%	5	?	-20%	28%
Cc1nnc(NC2=NCCC2)o1	-3	-2%	-2	1%	79µM*	41%
O=C(c1ccccc1Cl)N1CCCCC1CCN1CCOCC1 (stereo not drawn)	nt	5%	nt	-4%	3%	42%
CC(C)n1c(-c2ccco2)csc1=Nc1cccnc1	-29	6%	-27	56µM*	28µM*	?
Cc1cc(C)cc(-n2ccn(Cc3ccccc3C)c(=O)c2=O)c1	nt	0%	nt	-8%	-1%	17%
C=C1CC2C(=O)N(Cc3ccccc3)C(C(=O)O)C1N2C(=O)OC(C)(C)C (stereo not drawn)	nt	11%	nt	-17%	nt	17%
CN(Cc1ccccc1)C(=O)C1CCN(S(=O)(=O)c2cc([N+](=O)[O-])ccc2Cl)CC1	-13	14%	-12	-26%	-7%	13%
c1ccc(OCCOCCOc2ccccc2)cc1	11	nt	10	115%	nt	34%[57 µM]
Cc1cccc(Nc2cc(C)c3c(O)cccc3n2)c1C	-10	12%	-7	45µM*	40µM*	-3%
CCc1ccc(C2=C(C)C(N3CCC(C(=O)NCc4ccc(C)o4)CC3)=NS2(=O)=O)cc1	nt	5%	nt	-13%	-5%	-6%
CC(C)C[C@@H](CNCC(=O)[C@H](Cc1ccccc1)NC(=O)c1[nH]cnc1C(=O)N[C@H](CN)CC(C)C)NC(=O)c1nc[nH]c1C(=O)N[C@@H](CC(=O)O)C(=O)O	-22	nt	-18	28µM*	nt	37%
O=C(CN1CCC(n2nnc3cc(F)ccc32)CC1)NCc1ccco1	-1	-2%	-14	-23%	79µM*	12%
SMILES	Six1-Eya2 inh	TDP1 block	CtBP-E1A blk	JMJD2A Tudor inh	BAZ2B block	HP1b chromo inh
O=S(=O)(c1ccc2ccccc2c1)n1nc(-c2ccco2)nc1NCc1cccc(Cl)c1	nt	1%	nt	-20%	?	23%
COc1ccc(CN2CCN(C(=O)c3cccs3)CC2)cc1Br	-13	0%	-8	35µM*	50µM*	?
O=C(Cc1cccs1)Nc1c(C(=O)Nc2ccc(F)cc2)oc2ccccc12	nt	6%	nt	-8%	28%	60%
CCOC(=O)C1CCCN(Cc2ccc(OC)c(OCc3ccccc3)c2)C1 (stereo not drawn)	-2	nt	-5	28µM*	-39%	?
CN(CCCS(=O)(=O)[O-])c1ccc(/C=C/c2ccc3ccccc3[n+]2C)cc1	6	nt	nt	?	?	3%
CCOC(=O)C1CCN(C(=O)CC(C)c2ccccc2)CC1 (stereo not drawn)	3	-1%	0	28µM*	-24%	?
CC1=NN(c2ccc(S(=O)(=O)O)cc2C)C(=O)C1	6	-4%	14	50µM*	56µM*	42%
Cc1nn(C(C)C(=O)NCCCN2CCCCCC2)c(=O)c2c1sc1ccccc12 (stereo not drawn)	-5	4%	-1	50µM*	-22%	16%
Cc1cccc(NC(=O)CSc2ccc(-c3ccccn3)nn2)c1C	-87*	2%	-75*	8.9µM*	2.8µM*	28%
OCCN1CCN(CC(O)COC(c2ccc(F)cc2)c2ccc(F)cc2)CC1 (stereo not drawn)	5	nt	9	7.1µM*	40µM*	?
NC(=O)CSc1nc2scc(-c3ccco3)c2c(=O)n1-c1ccccc1	?	-5%	3	45µM*	?	?
COc1cccc(NC(=O)CSc2nc(O)c(C)c(=O)n2-c2ccc(C)cc2)c1	-10	0%	17	79µM*	-20%	0%
CC1=C(C(N)=O)C(c2ccc(C)cc2)n2nc(SCc3ccccc3F)nc2N1 (stereo not drawn)	nt	9%	nt	-5%	-4%	25%
Cc1c(C(C)(C)C)c(C=S)n2ccccc12	-10	8%	6	50µM*	-38%	?
COCCN(Cc1cc2cc(C)c(C)cc2nc1Cl)C(=O)Nc1ccccc1	-6	6%	-3	-19%	53%	3%
Cc1cccc(OCC(=O)Nc2ccc(-c3nc4cc(C)ccc4o3)c(O)c2)c1	nt	-2%[12.3 µM]	nt	-16%	0%	32%
Cc1cc(C)n(-c2nc3ccccc3nc2Nc2ccc(Cl)cc2Cl)n1	nt	-1%[12.3 µM]	nt	-5%	16%	47%
CC(=O)c1cccc(NC(=O)c2cccc(NC(=O)c3ccco3)c2)c1	-13	nt	0	-15%	79µM*	55%
O=C1NC(=O)/C(=C\c2ccc(O)cc2O)S1	?	nt	nt	20µM*	28µM*	?
O=C(N/N=C/c1c(O)ccc2ccccc12)c1ccc(CO)nc1	-87*	5%	-92*	56µM*	3.2µM*	42%
